# Where “and” joins values, the source holds several entries; their conditions need not be identical. Equal values may be shown once.
# Target: Apelin receptor (Homo sapiens) (UniProt P35414)
# Assay: apelin receptor (APJ) antagonists, SAR follow-up, counter-screen for CXCR6 antagonist project, cell-based, beta-arrestin, DiscoveRx, panel, CHO-K1 (AID 651598)
# Conditions: CHO-K1 PathHunter beta-arrestin luminescence, antagonist mode; run 2, at 80 µM (top of the series)
# Apelin receptor (Homo sapiens), sequence (P35414 whole entry, looked up): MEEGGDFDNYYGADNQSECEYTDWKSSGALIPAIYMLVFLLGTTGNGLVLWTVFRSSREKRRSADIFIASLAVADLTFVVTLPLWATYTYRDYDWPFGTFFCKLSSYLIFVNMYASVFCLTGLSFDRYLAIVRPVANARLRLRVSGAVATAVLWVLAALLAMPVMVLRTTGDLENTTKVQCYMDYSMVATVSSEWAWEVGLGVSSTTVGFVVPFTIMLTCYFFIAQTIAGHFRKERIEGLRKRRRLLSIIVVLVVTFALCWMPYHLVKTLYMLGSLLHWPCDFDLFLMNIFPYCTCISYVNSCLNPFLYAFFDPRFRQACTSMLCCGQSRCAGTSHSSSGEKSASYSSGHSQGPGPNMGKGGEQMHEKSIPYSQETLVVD
row,SMILES,inhibition
1,COc1cc(C(=O)NC2CCN(CC(=O)Nc3ccccc3)CC2)cc(OC)c1OC,4.86%
2,COc1cc(C(=O)NC2CC3CCC(C2)N3CC(=O)Nc2ccccc2)cc(OC)c1OC (stereo not drawn),-3.64% and 3.22%
3,COc1cc(C(=O)NC2CC3CCCC(C2)N3CC(=O)Nc2ccccc2)cc(OC)c1OC (stereo not drawn),11.6% and 7.3% and -8.97%

# — PubChem BioAssay AID651598 (Sanford-Burnham Center for Chemical Genomics, 2012)
